The text below walks through data of PubChem BioAssay (NCATS).

Where “and” joins values, the source holds several entries; their conditions need not be identical. Identical values can stand only once. Results filed as inconclusive are left out. Calls of active or inactive are those of the source. Unless noted, calls come from the whole dose curve.

The target in assay [1] is Bile acid receptor (Homo sapiens) (UniProt Q96RI1). Put plainly: qHTS assay for small molecule antagonists of farnesoid X receptor signaling (AID 588526). Note: % is set by controls: 0 for no effect and ±100 for the full control effect. In a few lines:
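Antagonist mode: titrated compounds tested against chenodeoxycholic acid stimulation (normalized to 50 uM CDCA and DMSO) in GeneBLAzer HEK293T cells for 16 h. Beta-lactamase read by CCF4 fluorescence; IC50 from Hill fits.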

The target in assay [2] is Glucocorticoid receptor (Homo sapiens) (UniProt P04150). Put plainly: qHTS assay for small molecule agonists of glucocorticoid receptor signaling (AID 588532; active = well fitted curve in the direction sought with a large enough effect in the signal ratio, with a control signal flat; the % refers to the signal ratio;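 note: 100% = dexamethasone at 0.1 µM and 0% = DMSO only wells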). The note with it: HeLa MMTV-bla, beta-lactamase ratio, agonist, 18 h; stronger effect = higher value; percent of dexamethasone control, DMSO zero. In a few lines:
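HeLa GRE-bla reporter cells; 18 h compound exposure at 37 C; 2 h CCF4 loading at room temperature; fluorescence at 460 and 530 nm; EC50 by Hill equation.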

For assay [3] the target is unchanged. Put plainly: qHTS assay for small molecule antagonists of glucocorticoid receptor signaling (AID 588533; active = well fitted inhibition curve with a large enough effect in the signal ratio, with a control signal flat, not every such curve was filed as active; the % refers to the signal ratio; note: % is set by controls: 0 for no effect and ±100 for the full control effect). The procedure, abridged: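 Antagonist-mode qHTS: compound titrations added to GRE-bla HeLa cells, then dexamethasone 2 nM final; 18 h, 37 C. CCF4 FRET fluorescence normalized to dexamethasone and DMSO; IC50 from Hill fit.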
Assay [4] in a line: qHTS assay for small molecule antagonists of peroxisome proliferator-activated receptor delta signaling (AID 588535; active = well fitted inhibition curve with a large enough effect in the signal ratio, with a control signal flat, not every such curve was filed as active; the % refers to the signal ratio;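 for max response: cells co-treated with a PPAR-delta agonist as stimulator during compound exposure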). The note with it: HEK293T PPARd-UAS-bla, beta-lactamase FRET ratio, 18 h; 460 nm channel. The procedure, abridged: (§1)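 Cells were seeded at 4000 per well in assay medium containing 2% charcoal/dextran FBS and held 5 hrs at 37 C. Compounds were then added for 18 hrs. CCF4 substrate was applied for 2 hrs at room temperature before fluorescence reading.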

Assay [5] has as its target Peroxisome proliferator-activated receptor delta (Homo sapiens) (UniProt Q03181). Described as above. In a few lines:
as §1

Assay [6] has as its target Peroxisome proliferator-activated receptor gamma (Homo sapiens) (UniProt P37231). The assay can be described thus: qHTS assay for small molecule agonists of peroxisome proliferator-activated receptor gamma signaling (AID 588536; active = well fitted curve in the direction sought with a large enough effect in the signal ratio, with a control signal flat, not every such curve was filed as active; the % refers to the signal ratio;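 note: 0% = DMSO basal wells and 100% = rosiglitazone at 2 µM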). In a few lines:
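Test agents, titrated, stimulated HEK293 UAS-bla cells overnight (16 h, 37 C). Substrate CCF4 was then added for two hours at room temperature before fluorescence reading.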

The target is the same in assay [7]. The assay can be described thus: qHTS assay for small molecule antagonists of peroxisome proliferator-activated receptor gamma signaling (AID 588537; active = well fitted inhibition curve with a large enough effect in the signal ratio, with a control signal flat, not every such curve was filed as active; the % refers to the signal ratio;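 note: reporter cells co-stimulated with 50 nM rosiglitazone agonist during compound treatment; % of control where 0% means no effect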). The procedure, abridged: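 Step one: plate 3000 HEK293 UAS-bla cells per well in medium with 1% stripped serum and hold 6-6.5 h at 37 C. Step two: add compound and 50 nM agonist for 16 h. Step three: CCF4 loading, fluorescence read.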

Assay [8] concerns the target Vitamin D3 receptor (Homo sapiens) (UniProt P11473). The assay can be described thus: qHTS assay for small molecule antagonists of vitamin D receptor signaling (AID 588541).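 Note: receptor activated by calcitriol during compound treatment; series mostly up to about 77 µM; % is set by controls: 0 for no effect and ±100 for the full control effect.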 The procedure, abridged:
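VDR-UAS-bla HEK293T cells in 2% charcoal-stripped FBS were stimulated with 1-alpha,25-dihydroxyvitamin D3 (3 nM final) plus compound for 16 h at 37 C. The beta-lactamase CCF4 readout was normalized to 50 nM agonist and DMSO, and Hill fits gave IC50.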

The nature of assay [9]: qHTS assay for small molecule agonists of retinoid X receptor alpha signaling (AID 588544).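 For activation: 0% = DMSO basal wells and 100% = reference agonist.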 The note with it: HEK293T RXRa-UAS-bla, beta-lactamase reporter, 18 h; 530 nm emission.
In assay [10] the target is Retinoic acid receptor RXR-alpha (Homo sapiens) (UniProt P19793). The description is as above.
Retinoic acid receptor RXR-alpha (Homo sapiens), sequence (P19793 whole entry, looked up): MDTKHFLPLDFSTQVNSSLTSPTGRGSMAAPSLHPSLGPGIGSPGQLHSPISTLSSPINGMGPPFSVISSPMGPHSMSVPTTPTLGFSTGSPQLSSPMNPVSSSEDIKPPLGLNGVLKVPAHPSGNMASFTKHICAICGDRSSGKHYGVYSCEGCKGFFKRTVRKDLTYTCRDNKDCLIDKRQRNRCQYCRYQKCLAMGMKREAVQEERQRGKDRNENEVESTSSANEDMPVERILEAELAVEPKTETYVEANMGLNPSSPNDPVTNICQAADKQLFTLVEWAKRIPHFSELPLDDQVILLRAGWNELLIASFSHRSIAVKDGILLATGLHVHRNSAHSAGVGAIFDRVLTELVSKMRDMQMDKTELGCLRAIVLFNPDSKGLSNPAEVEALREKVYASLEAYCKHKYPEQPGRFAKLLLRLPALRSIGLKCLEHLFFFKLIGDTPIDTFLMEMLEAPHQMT
Assay [11] concerns the target Thyroid hormone receptor beta (Homo sapiens) (UniProt P10828). Put plainly: qHTS assay for small molecule agonists of thyroid hormone receptor beta signaling (AID 588545). In a few lines:
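In this cell-based screen, titrated compounds act on HEK 293 cells held in medium with 2% charcoal/dextran FBS, NEAA and pyruvate for 18 hrs at 37 C. Responses are expressed relative to T3 (10 nM) as 100% and basal DMSO as 0%.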

Assay [12] can be described thus: qHTS assay for small molecule antagonists of retinoid X receptor alpha signaling (AID 588546; active = well fitted inhibition curve with a large enough effect in the signal ratio, with a control signal flat, not every such curve was filed as active; the % refers to the signal ratio;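 note: cells stimulated with 9-cis-retinoic acid as agonist; % is set by controls: 0 for no effect and ±100 for the full control effect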). The note with it: HEK293T RXRa-UAS-bla, beta-lactamase ratio, antagonist mode; measured here: W530 green channel, cytotoxicity proxy. In a few lines: (§2)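 Beta-lactamase reporter inhibition, read as CCF4 fluorescence ratio (ex 405, em 460/530 nm) after 2 h at RT. HEK293T UAS-bla cells, 2500/well, were stimulated with 9-cis-RA at 500 or 100 nM final alongside test compound for 18 h at 37 C.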

The target in assay [13] is Retinoic acid receptor RXR-alpha (Homo sapiens) (UniProt P19793). The assay is described as above. The note with it: HEK293T RXRa-UAS-bla, beta-lactamase ratio, antagonist mode. The procedure, abridged:
as §2

The target in assay [14] is Thyroid hormone receptor beta (Homo sapiens) (UniProt P10828). The assay can be described thus: qHTS assay for small molecule antagonists of thyroid hormone receptor beta signaling (AID 588547; active = well fitted inhibition curve with a large enough effect in the signal ratio, with a control signal flat, not every such curve was filed as active; the % refers to the signal ratio). The note with it: TR-UAS-bla HEK293, beta-lactamase ratio, antagonist mode, 18 h. The procedure, abridged:
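TR-UAS-bla GripTite HEK293 cells in 2% charcoal/dextran FBS medium; compounds 0.59 nM to 92 uM with T3 at 0.4nM final, 18 h at 37 C. Beta-lactamase read by CCF4 fluorescence (460/530 nm); Hill fits gave IC50 and efficacy.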

Assay [15] in a line: qHTS assay for small molecule activators of the p53 signaling pathway (AID 651743; active = well fitted activation curve with a large enough effect in the signal ratio, not every such curve was filed as active; the % refers to the signal ratio; note: series mostly up to about 92 µM; % of control where 0% means no effect). The note with it: HCT-116 p53RE-bla, beta-lactamase FRET ratio, 16 h; stronger effect = higher value. The procedure, abridged:
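HCT-116 p53RE-bla, 4,000 cells/well; 5 h settle; cpd/DMSO 16 h, 37 C; LiveBLAzer B/G 2 h RT; fluorescence intensity.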

The nature of assay [16]: qHTS assay for small molecule activators of the nuclear factor-kappa B (NF-kB) signaling pathway (AID 651749; active = well fitted activation curve with a large enough effect in the signal ratio; the % refers to the signal ratio; note: series mostly up to about 77 µM; % of control where 0% means no effect). The note with it: NF-kB-bla ME-180 cells, beta-lactamase FRET ratio, 16 h; stronger effect = higher value. The procedure, abridged:
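Incubation lasted 16 hr at 37C in 5% CO2 after 23 nL compound addition to ME-180 NF-kB-bla cells. Activation appears as beta-lactamase-mediated FRET loss.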

The target of assay [17] is Vitamin D3 receptor (Homo sapiens) (UniProt P11473). Put plainly: qHTS assay for small molecule agonists of vitamin D receptor signaling (AID 588543).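 Note: 0% = DMSO basal and 100% = reference agonist control.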 In a few lines: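 GeneBLAzer VDR-UAS-bla HEK293T cells in 2% charcoal-stripped FBS medium were dosed with compound titrations for 16 h at 37 °C; CCF4 β-lactamase readout (405 nm ex, 460/530 nm em). EC50 and efficacy from Hill fits, normalized to 50 nM calcitriol (100%) and DMSO (0%).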
Vitamin D3 receptor (Homo sapiens), sequence (P11473 whole entry, looked up): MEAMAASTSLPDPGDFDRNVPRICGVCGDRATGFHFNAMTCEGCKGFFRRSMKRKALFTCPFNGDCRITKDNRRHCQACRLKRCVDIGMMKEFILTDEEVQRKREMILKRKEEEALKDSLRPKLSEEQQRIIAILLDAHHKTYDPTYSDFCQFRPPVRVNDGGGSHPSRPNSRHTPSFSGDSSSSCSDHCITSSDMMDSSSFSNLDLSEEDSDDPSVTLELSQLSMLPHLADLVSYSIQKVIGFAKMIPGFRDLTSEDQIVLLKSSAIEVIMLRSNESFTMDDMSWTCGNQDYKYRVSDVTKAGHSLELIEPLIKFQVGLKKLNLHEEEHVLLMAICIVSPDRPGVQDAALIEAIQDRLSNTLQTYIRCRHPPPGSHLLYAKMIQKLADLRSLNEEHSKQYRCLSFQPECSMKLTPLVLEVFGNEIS

Assay [18] addresses Voltage-gated inwardly rectifying potassium channel KCNH2 (Homo sapiens) (UniProt Q12809). The assay can be described thus: qHTS Assay for Small Molecule Inhibitors of the Human hERG Channel Activity (AID 588834; active = well fitted inhibition curve with a large enough effect;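 note: top concentration of the series differs between compounds; % is set by controls: 0 for no effect and ±100 for the full control effect; lower thallium flux fluorescence means stronger hERG block; nearly all actives have a fitted effect of over 50% in size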). In a few lines: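 U2OS cells transduced with hERG via BacMam (MOI ~100), plated 2000/well, loaded with FluxOR thallium dye, compound ~10 min, then stimulation buffer; fluorescence decrease read kinetically; AC50 from Hill fits.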

The nature of assay [19]: qHTS assay for small molecule agonists of the antioxidant response element (ARE) signaling pathway (AID 651741; active = well fitted activation curve with a large enough effect in the signal ratio; the % refers to the signal ratio; note: potency is the fitted concentration of half-maximal effect; for activation: % of control where 0% means no effect). In a few lines: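 HepG2 ARE-bla cells plated at 2,000 cells/well and incubated 5 h at 37 C/5% CO2 received 23 nL compound in DMSO. After 16 h at 37 C, LiveBLAzer B/G FRET substrate was applied for 2 h at room temperature and fluorescence read.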

Thyroid hormone receptor beta (Homo sapiens), sequence (P10828 whole entry, looked up): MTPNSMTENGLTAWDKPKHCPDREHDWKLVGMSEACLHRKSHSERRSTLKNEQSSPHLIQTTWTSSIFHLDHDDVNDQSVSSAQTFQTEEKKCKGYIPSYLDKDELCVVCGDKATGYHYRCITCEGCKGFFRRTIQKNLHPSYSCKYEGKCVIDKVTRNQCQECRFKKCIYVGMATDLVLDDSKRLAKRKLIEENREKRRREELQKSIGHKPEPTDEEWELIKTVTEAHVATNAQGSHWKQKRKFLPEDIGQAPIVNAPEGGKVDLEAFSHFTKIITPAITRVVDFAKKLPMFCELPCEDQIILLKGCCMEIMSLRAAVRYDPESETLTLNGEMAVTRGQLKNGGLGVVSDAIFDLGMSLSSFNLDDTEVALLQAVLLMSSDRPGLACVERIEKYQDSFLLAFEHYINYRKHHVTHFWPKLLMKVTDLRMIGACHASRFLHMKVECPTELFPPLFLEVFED
Peroxisome proliferator-activated receptor delta (Homo sapiens), sequence (Q03181 whole entry, looked up): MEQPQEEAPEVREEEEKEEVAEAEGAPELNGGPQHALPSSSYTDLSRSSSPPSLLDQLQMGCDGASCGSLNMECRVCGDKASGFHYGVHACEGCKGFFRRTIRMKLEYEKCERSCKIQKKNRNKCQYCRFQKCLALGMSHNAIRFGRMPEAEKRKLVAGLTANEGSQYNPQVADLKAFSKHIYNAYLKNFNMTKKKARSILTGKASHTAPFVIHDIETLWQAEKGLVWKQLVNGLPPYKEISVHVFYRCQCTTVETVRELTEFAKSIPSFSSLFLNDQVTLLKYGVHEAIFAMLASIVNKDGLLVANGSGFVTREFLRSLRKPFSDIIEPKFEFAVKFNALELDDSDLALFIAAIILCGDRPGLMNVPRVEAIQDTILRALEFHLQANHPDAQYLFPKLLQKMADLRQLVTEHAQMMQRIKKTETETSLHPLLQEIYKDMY
Bile acid receptor (Homo sapiens), sequence (Q96RI1 whole entry, looked up): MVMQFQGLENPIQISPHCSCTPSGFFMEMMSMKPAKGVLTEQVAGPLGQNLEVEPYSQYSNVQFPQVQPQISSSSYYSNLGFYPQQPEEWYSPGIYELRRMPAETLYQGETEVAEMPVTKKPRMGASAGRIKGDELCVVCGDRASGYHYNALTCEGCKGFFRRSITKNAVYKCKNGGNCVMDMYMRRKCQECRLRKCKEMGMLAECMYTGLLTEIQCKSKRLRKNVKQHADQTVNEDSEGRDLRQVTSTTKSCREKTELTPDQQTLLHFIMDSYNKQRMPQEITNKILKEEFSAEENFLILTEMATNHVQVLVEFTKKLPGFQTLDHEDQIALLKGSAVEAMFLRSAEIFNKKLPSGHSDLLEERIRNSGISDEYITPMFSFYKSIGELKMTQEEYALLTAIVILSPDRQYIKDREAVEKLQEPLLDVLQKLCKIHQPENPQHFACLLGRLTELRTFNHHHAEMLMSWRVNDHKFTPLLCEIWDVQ
Peroxisome proliferator-activated receptor gamma (Homo sapiens), sequence (P37231 whole entry, looked up): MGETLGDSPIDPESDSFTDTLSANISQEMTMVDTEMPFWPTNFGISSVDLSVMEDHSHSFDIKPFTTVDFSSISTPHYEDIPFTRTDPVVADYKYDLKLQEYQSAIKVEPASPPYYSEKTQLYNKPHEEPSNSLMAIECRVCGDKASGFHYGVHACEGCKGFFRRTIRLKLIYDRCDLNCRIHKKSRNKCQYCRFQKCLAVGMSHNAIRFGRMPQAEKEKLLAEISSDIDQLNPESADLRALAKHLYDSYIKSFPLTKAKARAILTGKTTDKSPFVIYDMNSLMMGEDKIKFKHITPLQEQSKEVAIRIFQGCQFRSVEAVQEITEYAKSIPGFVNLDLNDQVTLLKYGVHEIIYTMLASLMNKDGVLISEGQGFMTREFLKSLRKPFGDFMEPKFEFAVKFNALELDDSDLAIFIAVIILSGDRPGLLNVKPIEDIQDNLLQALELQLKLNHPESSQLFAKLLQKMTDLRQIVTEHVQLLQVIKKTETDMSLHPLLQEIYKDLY
Glucocorticoid receptor (Homo sapiens), sequence (P04150 whole entry, looked up): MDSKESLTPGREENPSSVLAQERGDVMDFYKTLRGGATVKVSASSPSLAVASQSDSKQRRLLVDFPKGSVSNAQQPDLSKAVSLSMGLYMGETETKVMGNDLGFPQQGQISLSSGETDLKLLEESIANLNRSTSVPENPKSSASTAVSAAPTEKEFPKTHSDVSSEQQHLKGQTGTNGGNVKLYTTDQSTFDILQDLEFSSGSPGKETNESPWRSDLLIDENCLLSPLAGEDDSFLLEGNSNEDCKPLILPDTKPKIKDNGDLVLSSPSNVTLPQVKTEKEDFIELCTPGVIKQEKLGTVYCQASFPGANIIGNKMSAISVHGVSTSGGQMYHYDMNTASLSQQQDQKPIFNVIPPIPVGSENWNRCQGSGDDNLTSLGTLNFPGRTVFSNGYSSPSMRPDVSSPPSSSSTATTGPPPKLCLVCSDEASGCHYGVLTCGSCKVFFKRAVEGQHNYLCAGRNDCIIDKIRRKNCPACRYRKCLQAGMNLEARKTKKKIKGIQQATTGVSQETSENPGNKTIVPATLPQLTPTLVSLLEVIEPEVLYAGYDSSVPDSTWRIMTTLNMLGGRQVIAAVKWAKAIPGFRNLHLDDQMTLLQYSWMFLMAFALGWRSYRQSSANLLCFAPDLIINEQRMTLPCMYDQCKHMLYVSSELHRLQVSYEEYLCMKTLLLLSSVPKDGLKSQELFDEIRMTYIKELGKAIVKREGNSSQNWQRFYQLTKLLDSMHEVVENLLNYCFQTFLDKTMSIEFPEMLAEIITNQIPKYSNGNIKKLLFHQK
Voltage-gated inwardly rectifying potassium channel KCNH2 (Homo sapiens), sequence (Q12809 whole entry, looked up): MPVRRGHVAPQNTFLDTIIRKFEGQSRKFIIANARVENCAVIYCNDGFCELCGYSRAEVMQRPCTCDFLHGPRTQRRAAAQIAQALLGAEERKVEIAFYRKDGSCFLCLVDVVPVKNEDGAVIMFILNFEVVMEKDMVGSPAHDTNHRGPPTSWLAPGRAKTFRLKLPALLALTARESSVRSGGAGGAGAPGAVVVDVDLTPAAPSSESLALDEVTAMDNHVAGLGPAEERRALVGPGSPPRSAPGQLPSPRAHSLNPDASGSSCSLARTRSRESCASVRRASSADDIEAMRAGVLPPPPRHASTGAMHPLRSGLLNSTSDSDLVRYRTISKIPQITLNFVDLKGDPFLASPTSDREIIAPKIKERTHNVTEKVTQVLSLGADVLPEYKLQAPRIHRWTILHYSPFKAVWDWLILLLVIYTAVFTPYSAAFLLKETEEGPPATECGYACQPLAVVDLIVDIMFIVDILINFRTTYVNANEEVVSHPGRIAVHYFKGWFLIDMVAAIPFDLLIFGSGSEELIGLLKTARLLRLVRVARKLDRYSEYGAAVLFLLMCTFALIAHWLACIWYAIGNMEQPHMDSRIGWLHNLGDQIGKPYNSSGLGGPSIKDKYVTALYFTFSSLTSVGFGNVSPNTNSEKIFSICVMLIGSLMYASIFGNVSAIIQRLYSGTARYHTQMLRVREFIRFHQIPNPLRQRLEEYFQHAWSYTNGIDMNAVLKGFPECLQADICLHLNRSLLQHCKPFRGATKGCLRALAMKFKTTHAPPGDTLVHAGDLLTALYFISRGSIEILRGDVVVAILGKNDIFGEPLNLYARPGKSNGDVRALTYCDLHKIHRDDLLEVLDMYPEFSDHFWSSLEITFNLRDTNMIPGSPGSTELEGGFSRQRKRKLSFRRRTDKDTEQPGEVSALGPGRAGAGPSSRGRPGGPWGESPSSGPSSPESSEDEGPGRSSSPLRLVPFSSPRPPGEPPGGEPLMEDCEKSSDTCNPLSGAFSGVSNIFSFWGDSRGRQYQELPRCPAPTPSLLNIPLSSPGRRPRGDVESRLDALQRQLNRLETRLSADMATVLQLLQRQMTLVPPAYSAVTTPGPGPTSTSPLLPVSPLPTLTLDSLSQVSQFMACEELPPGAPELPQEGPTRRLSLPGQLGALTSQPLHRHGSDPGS

With `CCC1CO1` (centres undefined), the result in assay [1], in assay [3], in assay [6], in assay [7], in assay [8] and in [10] was inactive. The call in assay [11] was inactive. Also, the activation in assay [2] was -3% (inactive); in assay [15], -2.66% (inactive); in assay [16], -0.443% (inactive). Also, the max response in assay [4] was -69.5%; in assay [9] it was -15.4%; in [12] it was -10.7%; in [13] it was -1.32% (inactive). For the same compound, the Potency entry in [5] is “inactive”. Moreover, the activity change % (negative = inhibition) in assay [14] was -15.4% (inactive).

With `Cc1cc(C)cc([N+](=O)[O-])c1`, the outcome in assay [1], in assay [3], in assay [6], in [8], in assay [17] and in assay [10] was inactive. The compound was classed as inactive in assay [11]. Besides, the activation is -8.13% (inactive) in [2], -0.0084% (inactive) in assay [15] and 0.968% (inactive) in assay [16]. For the same compound, the max response in assay [4] was -43.4%; in assay [9], 8.04%; in assay [12], 5.59%; in assay [13] it was 4.7% (inactive). The Potency result in assay [5], in assay [18] and in [19] was “inactive” in each case.

Turning to `c1ccc(Oc2ccccc2)cc1`, the outcome in assay [1], in assay [3], in assay [17], in assay [10] and in assay [11] was inactive. The activation in assay [2] is 2.66% (inactive) and -3.4% (inactive); in assay [15], -0.263% (inactive) and 10.2% (inactive); in assay [16], -0.173% (inactive) and -1.25% (inactive). For the same compound, the max response in assay [4] was -19.2% and -5.05%; in assay [9], -5.86% and -5.26%; in assay [12], -2.47% and -11.6%; in [13], -1.69% (inactive) and -4.15% (inactive). In addition, the Potency entry in [5] and in assay [18] was “inactive” in each case.

Take `O=CNc1ccccc1`: the call in assay [1], in assay [3], in assay [6], in [7], in assay [17] and in [10] was inactive. Also, the compound was called inactive in [11]. Also, the activation in [2] was -0.553% (inactive). Besides, the values for the max response in [9], in assay [12] and in assay [13] were -8.25%, 2.83% and 1.7% (inactive), respectively. For the same compound, the Potency result in [18] is “inactive”.

For the compound `O=C(Cl)c1cccc([N+](=O)[O-])c1`, the compound was classed as inactive in assay [1], in assay [3], in [6], in assay [8], in assay [17] and in assay [10]. Moreover, the result in [11] was inactive. Further, the activation in assay [2] was 3.39% (inactive); in [16], -0.912% (inactive). Further, the max response in assay [4] is 33.5%; in assay [9], 14.1%; in [12], 0.426%. The Potency result in assay [5], in [18] and in assay [19] was “inactive” in each case. Also, the activity change % (negative = inhibition) in assay [14] was 5.89% (inactive).

`CCC(C)(C)C(=O)O`: the compound was classed as inactive in assay [1], in [3], in assay [6], in assay [7], in assay [8] and in assay [17]. Also, the result in [10] and in [11] was inactive. The results for the activation in assay [2], in assay [15] and in [16] were -7.32% (inactive), 0.0165% (inactive) and -0.114% (inactive), respectively. The max response was -22.2% in assay [4], -9.68% in assay [9], -3.08% in assay [12] and 6.62% (inactive) in assay [13]. Besides, the Potency entry in [5] and in [19] was “inactive” each time.

Turning to `CCC(C)O` (centres undefined), the compound was called inactive in assay [1], in assay [3], in [8], in assay [17], in assay [10] and in assay [11]. The activation is 0.0998% (inactive) in assay [2] and -1.8% (inactive) in [15]. Besides, the max response in assay [4] was -23.2%; in [9] it was -20.4%; in assay [12] it was 2.22%. Also, the Potency result in assay [5], in assay [18] and in assay [19] was “inactive” in each case. Moreover, the activity change % (negative = inhibition) in assay [14] is -7.82% (inactive).

Take `Cc1ccc2oc(=O)ccc2c1`: the compound was called inactive in assay [1], in assay [3], in assay [6], in [7], in assay [8] and in assay [10]. Further, the compound was classed as inactive in assay [11]. The activation in assay [2] is -1.61% (inactive); in [16], -0.483% (inactive) and -1.78% (inactive). Moreover, the max response was 1.44% and 30.5% in assay [4]; 0.296% and 3.97% in assay [9]; -0.906% in assay [12]; -15.9% (inactive) in assay [13]. Moreover, the Potency result in assay [5] and in assay [18] was “inactive” each time. Moreover, the activity change % (negative = inhibition) in [14] is -13% (inactive) and 13.3% (inactive). For the same compound, in [19], the Potency was 8.63 µM (active).
